For 40 compounds, activation and Potency results are on record in PubChem BioAssay (NCATS).

“And” between values parts separate entries of the source, which are not always exact repeats. Equal entries are not always repeated. Records with an inconclusive call do not appear. The source made the active and inactive calls. The call rests on the fitted dose curve; in most records, active means well fitted activation curve with a large enough effect; inconclusive means small, poorly fitted or top-dose-only effect; inactive means flat fitted curve, though single readings scatter.
Potency means the concentration at half of the fitted maximal effect.

The nature of this test: qHTS assay for environmental chemicals that activate the Aryl hydrocarbon Receptor (AhR) signaling pathway (AID 651777). Further: nearly all actives have a fitted effect of over 15% in size. On activation: % of control where 0% means no effect. The note with it: 1A2-DRE human hepatoma cells, luciferase, 24 h; activation: stronger effect = higher value. The text has this:
National Center for Advancing Translational Sciences [NCATS]
NIH Chemical Genomics Center [NCGC]
U.S. Environmental Protection Agency [EPA]
National Institutes of Environmental Health Sciences [NIEHS]
National Toxicology Program [NTP]
The Aryl hydrocarbon Receptor (AhR) plays a critical role in the development of cancer or neoplasm and its formation is most likely due to genetic mutations and the influence of environment. Exposure to environmental pollutants such as polycyclic aromatic hydrocarbons (PAH), their halogenated derivatives and heterocyclic amines causes the induction of phase I and II enzymes. The transcriptional activation of CYP1A2 is directly regulated by AhR.
A cell based assay (1A2-DRE cells, developed by Puracyp, Inc., CA) was used to assess the activation of AhR. Human hepatoma cells were stably transfected with the dioxin response element (DRE) and CYP1A2 promoter fused to a luciferase gene. Increased luciferase activity can be used to identify the compounds that cause the induction of CYP1A2 and AhR activation.
1,200 cells in 5 uL/well were dispensed into white wall/solid bottom 1536-well plates using a Multidrop Combi (Thermo Scientific) dispenser. Following transfer of 23 nL compound or DMSO vehicle by a pin tool, the plates were incubated 24 hr at 37 C and 5% CO2. 5 ul One-Glo (Promega) was then added to each well and following 30 min incubation at room temperature, luciferase activity was quantified on a ViewLux CCD-based plate reader.
As to `O=c1[nH]sc2ccccc12`, the activation was 2.41% (inactive).
Still for that read-out and setting: as for `O=C(OCC1CCC2OC2C1)C1CCC2OC2C1` (stereo not given), the figure is 1.05% (inactive); as for `C=C(C)C(=O)OCC(CC)(COC(=O)C(=C)C)COC(=O)C(=C)C`, -0.628% (inactive).
Still for that read-out and setting: to `CC(C)(C)c1cccc(C(C)(C)C)c1O` belongs 0.241% (inactive); to `C=Cc1ccc(P(c2ccccc2)c2ccccc2)cc1`, 0.447% (inactive).
Same read-out and setting: as for `c1ccc(-c2ccc(-c3ccccc3)cc2)cc1`, the figure is 6.5% (inactive).
With `CC1(C)C(=O)N(Cl)C(=O)N1Cl`, the activation is 0.743% (inactive).
Still for that read-out and setting: to `CCCCOCCOCCOC(=O)CCCCC(=O)OCCOCCOCCCC` belongs -0.636% (inactive); to `CNc1nc(=O)n(C2CCCCC2)c(=O)n1C`, 2.39% (inactive).
On the same count and under the same terms, to `Nc1c(N=Nc2ccc(S(=O)(=O)CCOS(=O)(=O)O)cc2)c(S(=O)(=O)O)cc2cc(S(=O)(=O)O)c(N=Nc3ccc(S(=O)(=O)CCOS(=O)(=O)O)cc3)c(O)c12` belongs -7.65% (inactive).
On the same count and under the same terms, to `Nc1cc(Cl)nc(C(=O)O)c1Cl` belongs 1.56% (inactive).
For the compound `O=C(Nc1ccccc1)c1cc(Cl)ccc1O`, the Potency is 15.8 µM (active).
In the case of `CC1(C)CC(OC(=O)CCCCCCCCC(=O)OC2CC(C)(C)NC(C)(C)C2)CC(C)(C)N1`, the activation was 0.228% (inactive).
The same measure, in the same setting: as for `CCCCC(CC)COP(=O)(O)OCC(CC)CCCC` (stereo not given), the figure is -0.89% (inactive).
Turning to `CC(=O)N(CCN(C(C)=O)C(C)=O)C(C)=O`, the activation is -3.27% (inactive).
Consider `C[Si](Cl)(Cl)c1ccccc1`, for which the activation was 0.0847% (inactive).
On the same count and under the same terms, as for `CCCCOC(=O)[C@@H](C)Oc1ccc(Oc2ccc(C(F)(F)F)cn2)cc1`, the figure is -0.836% (inactive) and 0.498% (inactive).
Take `O=C(c1ccc(Cl)cc1)c1ccc(Cl)cc1`: the activation is -0.153% (inactive).
Still for that read-out and setting: to `CCC(O)OCCCOC` (stereo not given) belongs 0.32% (inactive); to `C[Si]1(C)O[Si](C)(C)O[Si](C)(C)O1`, 1% (inactive).
The same measure, in the same setting: as for `CCCCCCCC1CCC(=O)O1` (stereo not given), the figure is 4.53% (inactive).
On the same count and under the same terms, to `Cc1cc(C)c(N)c(Cl)c1` belongs -1.79% (inactive).
For the compound `CC(C)(C)c1cc(C(C)(C)C)c(O)c(C(C)(C)C)c1`, the activation was -0.208% (inactive).
Still for that read-out and setting: as for `CC(=O)CC(=O)Nc1ccccc1C`, the figure is 3.12% (inactive).
For the compound `CC(C)Nc1nc(N)nc(Cl)n1`, the activation was 1.51% (inactive) and -1.55% (inactive).
On the same count and under the same terms, as for `C1CCC2(CCCCO2)OC1`, the figure is 0.829% (inactive); as for `Cc1ccc(Cl)cc1Cl`, 1.78% (inactive).
Same read-out and setting: to `CCCCC(CC)COC(C)=O` (stereo not given) belongs -1.93% (inactive).
The same measure, in the same setting: as for `CC(C)CCCCCOC(=O)CS`, the figure is -0.874% (inactive).
`Cc1ccc(N=Nc2c(O)ccc3ccccc23)c(C)c1`: the Potency is 31.6 µM (active).
On to `CCCCC/C=C\C/C=C\CCCCCCCC(=O)OC`, for which the activation was 1.77% (inactive).
On the same count and under the same terms, to `OCCOCCOCCOCCO` belongs 2.06% (inactive); to `CCCCCCCCCC(C)=O`, 0.0383% (inactive); to `O=C(O)C(Oc1ccc(Cl)cc1)Oc1ccc(Cl)cc1`, -1.04% (inactive).
Still for that read-out and setting: to `CCCCCCCCCCCCc1ccccc1` belongs 0.463% (inactive); to `CCCCCCC(O)CCCCCCCCCCC(=O)O` (stereo not given), -0.827% (inactive); to `FC(F)(F)c1ccc(Cl)c(Cl)c1`, 3.72% (inactive).
Still for that read-out and setting: as for `CC(C)=CCC/C(C)=C\CO`, the figure is 0.559% (inactive).
In the case of `CC1COCc2cc3c(cc21)C(C)(C)C(C)C3(C)C` (stereo not given), the activation was 1.13% (inactive).
Still for that read-out and setting: to `O=C(O)CN(CCO)CCN(CC(=O)O)CC(=O)O` belongs -0.73% (inactive).
